A selection: hits, their analogues and other compounds. The true share with any hit is near 2.1%.
Nrf2 block – Nrf2 qHTS screen for inhibitors; 360,000 tested, 2.1% active; Potency, µM (top dose mostly 46 µM), for the others: at the top dose activity change, negative = inhibition, usual class: inhibitors; AID 504444, 2011; A549 ARE-Fluc reporter, luciferase luminescence, 18-24 h; also: potency is read from the fitted curve at half-maximal effect; % is scaled to controls: 0 for no effect and ±100 for the full control effect; nearly all actives have a fitted effect of over 60% in size
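Quantitative HTS in A549 cells stably bearing an antioxidant response element-firefly luciferase construct. Inhibition of Nrf2-driven transcription was scored by luminescence after 18-24 h of compound exposure at 37 °C.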
TSG101-PTAP inh – qHTS Assay for Iinhibitors of HIV-1 Budding by Blocking the Interaction of PTAP/TSG101; Tumor susceptibility gene 101 protein (Homo sapiens), Q99816; Potency, µM (doses to about 115 µM), for inactives: top-dose activity change, negative = inhibition, hits mostly inhibitors; Fluorescence polarization, FITC-PTAP peptide / Tsg101 binding; 340,000 tested, under 10 active; AID 493005, 2010; active = well fitted inhibition curve with a large enough effect in the main read-out, with a control signal flat, not every such curve was filed as active; inconclusive = small, poorly fitted or top-dose-only effect, or effect the other way, or a change in a side signal; inactive = no such curve, though single readings can be large or run the other way; also: potency is read from the fitted curve at half-maximal effect; % of control where 0% means no effect
Target sequence (Q99816 whole entry, looked up): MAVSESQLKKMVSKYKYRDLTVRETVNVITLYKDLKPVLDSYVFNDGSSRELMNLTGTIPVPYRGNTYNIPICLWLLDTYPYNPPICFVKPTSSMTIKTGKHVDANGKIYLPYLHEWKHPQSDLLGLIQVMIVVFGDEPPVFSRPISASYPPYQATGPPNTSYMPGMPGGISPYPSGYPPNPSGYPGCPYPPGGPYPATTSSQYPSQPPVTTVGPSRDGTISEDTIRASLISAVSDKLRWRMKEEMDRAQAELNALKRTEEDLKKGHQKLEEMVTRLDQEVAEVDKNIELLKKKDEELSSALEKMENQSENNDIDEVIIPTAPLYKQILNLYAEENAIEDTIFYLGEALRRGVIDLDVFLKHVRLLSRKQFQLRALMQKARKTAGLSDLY
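Fluorescence polarization binding of Tsg101 binding domain (10 uM final) to FITC-labeled PTAP peptide (50 nM final) in HEPES pH 7.5 buffer with NaCl, Tween 20, EDTA, TCEP. Compounds added before peptide; binding 20 min at RT.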
Glioma ERSR ind – qHTS for Inducers of the Endoplasmic Reticulum Stress Response (ERSR) in Human Glioma: qHTS; U87-MG GRP78 promoter luciferase reporter, 16 h; 420,000 tested, 0.02% active; AID 602332, 2012; Potency, µM, for inactives: top-dose activation, hits mostly activators; also: potency is read from the fitted curve at half-maximal effect; series mostly up to about 76 µM; % of control where 0% means no effect; nearly all actives have a fitted effect of over 35% in size
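Stably transfected U87-MG human glioma cells carrying a GRP78-based luminescent sensor were seeded at 1000 cells/well, pin-dosed with compounds and incubated 16 h. Luciferase reagent was then added, and end-point luminescence was read after 10 min at room temperature.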
Nrf2 ARE act – qHTS of Nrf2 Activators. AREc32 ARE-luciferase reporter (MCF7-derived line), luminescence, 24 h. AID 624171, 2012. Potency, µM (top dose mostly 46.1 µM), for inactives: at the top dose activation, most hits filed as activators. 410,000 tested, 0.31% active; also: potency is read from the fitted curve at half-maximal effect; % of control where 0% means no effect; nearly all actives have a fitted effect of over 65% in size
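ARE activation measured as luciferase luminescence (Steady-Glo, 30 min RT) in AREc32_Fluc cells after 24 hr compound exposure at 37 deg C, 5% CO2; cells seeded overnight at 1000/well in OPTI-MEM, 5% FBS.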
miR-21 reporter – qHTS Assay for Modulators of miRNAs and/orActivators of miR-21; Potency, µM (top dose mostly 38.3 µM), for the others: at the top dose activity change, positive = activation, hits mostly activators; 340,000 tested, under 10 active; HeLa miR-21 FLuc reporter, luciferase, 48 h;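 also: % of control where 0% means no effect; miR-21 action dims this reporter so a rising signal means less miR-21 action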
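HeLa miR-21-FLuc reporter line, endogenous miR-21; 2000 cells/well in DMEM/10% FBS; compound titration up to ~40uM final, 48 h, 37 degree Celsius; luciferase detection reagent, 15 min lysis, CCD luminescence.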
A549 viability – Nrf2 qHTS screen for inhibitors: counterscreen for cytotoxicity. A549 ARE-Fluc cells, CellTiter-Fluor viability, 18-24 h. Potency, µM (highest dose often 46 µM), for inactives: at the highest dose activity change, negative = cytotoxicity, actives largely listed as inhibitors. 390,000 tested, 0.16% active. AID 504648, 2011; also: potency is read from the fitted curve at half-maximal effect; % is scaled to controls: 0 for no effect and ±100 for the full control effect
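A549 ARE_Fluc cells in 5% FBS OPTI-MEM were exposed to compounds in concentration-response for 18-24 h at 37 deg C. Viability was read by CellTiter-Fluor fluorescence (Ex 405/Em 525) after 30 min, before the luciferase read.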
* = called active by the depositor; ? = inconclusive; . = no result given; [ ] = remark or other dose. Unless noted, calls follow the shape of the dose curve; as a rule, active = well fitted curve in the direction sought with a large enough effect; inconclusive = small, poorly fitted or top-dose-only effect, or another doubt; inactive = no such curve, though single readings can be large; an effect the other way counts as inactive or inconclusive.

SMILES	Nrf2 block	TSG101-PTAP inh	Glioma ERSR ind	Nrf2 ARE act	miR-21 reporter	A549 viability
O=C(NCCNc1ccnc2cc(Cl)ccc12)c1ccccc1F	18µM*	0%	-3%	4%	16%	-10%
CC(/C=N/NC(=O)c1cnccn1)=C\c1ccco1	24%	-2%	5%	8.9µM*	-45%	-12%
COc1ccc(S(=O)(=O)n2ccc(-c3ccc4c(c3)CCC(C)(C)O4)n2)cc1	13µM*	-5%	1%	0%	-17%	0%
Cc1c([S+](=O)([O-])N2CCN([S+](=O)([O-])c3c(F)cccc3F)CC2)sc2ccc(Cl)cc12	14%	.	.	.	.	-1%
O=C(Cn1nc2ccccc2n1)N1CCOc2ccc(CN3CCc4sccc4C3)cc2C1	.	.	2%	.	.	.
Cc1oc(-c2ccccc2)nc1Cn1cccc1C1=NC(c2ccccc2)CO1 (configuration not stated)	21µM*	0%	-3%	0%	11%	-9%
CCn1c(COc2c(C)cccc2C)nnc1SCC(=O)N1CCN(c2ccccc2)CC1	18µM*	-1%	-5%	3%	27%	?
C=CCn1cccc(C(=O)Nc2ccc(OCC)cc2)c1=O	12µM*	-1%	3%	4%	-21%	0%
COc1ccc(/C=N\NC(=O)c2ccccc2F)cc1COc1ccc(F)cc1F	-17%	0%	-9%	0%	6%	?
Cc1nn(Cc2ccc(Cl)c(Cl)c2)c(C)c1NC(=O)c1cc(CC(C)C)on1	8.2µM*	2%	-4%	3%	15%	?
COc1ccc(CNC(=O)Cn2c(=O)c3cccn3c3ccccc32)cc1	12µM*	.	-1%	0%	15%	0%
O=C(COCc1cc(-c2cccs2)on1)Nc1cc(Cl)ccc1O	-11%	.	-6%	3.5µM*	3%	0%
CCn1c(SCc2ccc(OC)c(F)c2)nc2ccccc2c1=O	-8%	-2%	-1%	5%	-7%	4%
CN(C)CC(C)(O)c1ccc2c(c1)CN(Cc1cccn1-c1ncccn1)CCO2 (configuration not stated)	.	.	-3%	.	.	.
CCCCCCCCCCCCCCCC[N+](C)(C)CCN(Cc1ccc(OC)cc1)c1ncccn1	21µM*	1%	-11%	-3%	.	?
COC(=O)c1c[nH]c2c1-c1cc(C(=O)OCc3ccccc3)n(S(=O)(=O)c3ccc(C)cc3)c1C(=O)C2=O	4.1µM*	1%	-8%	-2%	.	4.1µM*
COc1ccc(/C=C/c2ccc3c(Br)ccc(O)c3n2)cc1	-5%	-3%	-2%	3%	-21%	-8%
COC(=O)c1c(OCc2ccccn2)cc(=O)n2c1CCN(Cc1cccc(C(F)(F)F)c1)CC2	.	.	0%	.	.	.
O=[N+]([O-])c1cccc(S(=O)(=O)Nc2ccc(Cc3ccncc3)cc2)c1	16µM*	-1%	1%	0%	10%	2%
CC(=O)c1ccc(F)c(-c2cc(C)cc3c2OC(CNC(=O)C2CCCCN2C)C3)c1 (configuration not stated)	.	.	-6%	.	.	.
COc1cc(OC)cc(-c2nnc(NC(=O)CCS(=O)(=O)c3ccc(F)cc3)o2)c1	21µM*	-4%	-7%	?	.	?
Cc1ccc(NC(CC(=O)c2ccccc2)C(=O)O)cc1Cl (configuration not stated)	?	-1%	-1%	18µM*	-57%	0%
N#Cc1ccc(C#Cc2ccc3oc4ccccc4c(=O)c3c2)cc1	-11%	3%	1%	-1%	.	10%
Cc1cccc(N2CCN(C(=O)CNC(=O)c3cccc([N+](=O)[O-])c3)CC2)c1C	23µM*	-7%	-1%	0%	10%	-3%
NNC(=O)C(C(=O)OCc1ccccc1)c1ccccc1 (configuration not stated)	?	.	.	.	.	-14%
SMILES	Nrf2 block	TSG101-PTAP inh	Glioma ERSR ind	Nrf2 ARE act	miR-21 reporter	A549 viability
CCN1C/C(=C/c2cccc([N+](=O)[O-])c2)C(=O)/C(=C/c2cccc([N+](=O)[O-])c2)C1	10%	-2%	-14%	13µM*	?	-14%
Cc1sc(NC(=O)Cc2ccc3c(c2)OCO3)nc1-c1ccc2c(c1)CCN2C(=O)c1cccc(F)c1	7.3µM*	1%	-2%	0%	9%	11%
S=C(Nc1ccccc1)Nc1ccccn1	.	.	0%	10%	.	.
Cc1cc(Nc2cccc(C(F)(F)F)c2)nc2ccc(NC(=O)c3cncc(Br)c3)cc12	21µM*	.	-9%	4%	-6%	-21%
N=C1/C(=C\c2coc3ccccc3c2=O)C(=O)N=C2SC=CN12	0%	?	0%	18µM*	0%	-2%
COc1ccc(-c2ccc(C(=O)N3CCc4c(cnc(C)c4CNS(=O)(=O)N(C)C)C3)o2)cc1	.	.	3%	.	.	.
CC1Cc2cc(S(=O)(=O)CCC(=O)Nc3ccc(OC(F)(F)F)cc3)ccc2N1C(=O)C1CC1 (configuration not stated)	23µM*	.	-4%	-1%	20%	1%
O=[S+]([O-])(c1c(F)cccc1F)N1CCN([S+](=O)([O-])c2csc3ccccc23)CC1	-3%	.	.	.	.	17%
O=C(Nc1cccc(NC(=O)c2cncc(Br)c2)c1)c1cncc(Br)c1	8.2µM*	7%	-2%	0%	5%	2%
COc1ccc(/C=C/C(=O)N2CCN(c3ccccc3)CC2)cc1S(=O)(=O)N1CCOCC1	13µM*	0%	-5%	3%	25%	-13%
CCOC(=O)c1c(NC(=O)COC(=O)c2cccnc2OCC)sc(C(=O)N(CC)CC)c1C	15µM*	-15%	-4%	5%	.	-25%
COc1ccc(NC(=O)/C(Cl)=C(/Cl)S(=O)Cc2ccccc2)cn1 (configuration not stated)	-117%	-3%	-14%	-2%	?	21µM*
CC1(C)N=C(Nc2nc3ccccc3o2)NC2=C1C(=O)CCC2	?	.	.	.	.	-1%
CCc1ccc(OCC2c3cc(OC)c(OC)cc3CCN2C(=S)NCCOC)cc1 (configuration not stated)	-16%	-1%	-3%	1%	-10%	2%
COc1cccc(OC)c1C(=O)Nc1cccc(S(=O)(=O)Nc2ccccc2Cl)c1	?	-6%	-6%	9%	.	5%
C=Cc1ccc(Cn2c(C(=O)O)c(CNCc3ccccc3)c3ccc(C)cc32)cc1	?	.	19%	-2%	?	16µM*
Cc1cc(CNC(=O)c2cnn(-c3nccc(-c4cc(C)sc4C)n3)c2C2CC2)on1	.	.	7%	.	.	.

Screens from PubChem BioAssay.
